This is an account of results in PubChem BioAssay AID1346378 (National Center for Advancing Translational Sciences (NCATS), 2018).

In all, about 420,000 compounds went through this assay and about 540 (0.13%) were called active. The sample holds actives, similar compounds and a random draw of the others, so the mix is not that of the screen. Unmarked numbers belong to inactive results. Cut-off read from the data, not from the text of the source: active = activity change below about -50%; inconclusive = mostly about -30% to -49%; inactive = weaker than that.

The target in this experiment is Phosphatidylinositol 4-kinase type 2-alpha (Homo sapiens) (UniProt Q9BTU6). Description: qHTS for small molecular inhibitors of PI4K2A.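 Note: -100% = wells without enzyme as full effect.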 The following applies: purified PI4K2A, ADP-Glo luminescence, 1 h; at 76.9 µM, stronger effect = lower value. The source says: The phosphatidylinositol 4-phosphate (PI4P) is emerging as a key regulator of lipid transfer in ER-membrane contact sites. The four different phosphatidylinositol 4-kinase (PI4K) enzymes generate PI4P in different membrane compartments supporting distinct cellular processes many of which are crucial for the maintenance of cellular integrity but also hijacked by intracellular pathogens. The goal of this screening project is to search for small molecular inhibitors of PI4K2A based on a high throughput screening strategy.The ADP-Glo assay was used as a starting point to develop a miniaturized version for HTS applications. To implement the HTS screen, the PI4K ADP-Glotrade mark Kinase assay (Promega, V9102) was miniaturized for the 1536-well format used at NCGC.
Phosphatidylinositol 4-kinase type 2-alpha (Homo sapiens), sequence (Q9BTU6 whole entry, looked up): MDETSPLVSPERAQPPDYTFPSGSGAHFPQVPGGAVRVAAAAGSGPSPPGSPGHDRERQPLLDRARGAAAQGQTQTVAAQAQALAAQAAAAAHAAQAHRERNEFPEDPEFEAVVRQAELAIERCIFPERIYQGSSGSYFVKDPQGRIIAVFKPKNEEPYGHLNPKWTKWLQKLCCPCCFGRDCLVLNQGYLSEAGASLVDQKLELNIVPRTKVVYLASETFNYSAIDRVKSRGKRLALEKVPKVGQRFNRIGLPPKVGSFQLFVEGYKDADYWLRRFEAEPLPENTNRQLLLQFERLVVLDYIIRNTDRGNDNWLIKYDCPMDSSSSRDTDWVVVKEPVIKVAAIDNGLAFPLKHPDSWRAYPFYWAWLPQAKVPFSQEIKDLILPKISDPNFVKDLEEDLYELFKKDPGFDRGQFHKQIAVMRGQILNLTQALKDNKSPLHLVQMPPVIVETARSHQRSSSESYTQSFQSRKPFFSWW
For the robotic screening, the ADP-Glo assay using the ADP-Glotrade mark Kinase Assay kit from Promega was miniaturized and optimized on 1536-well white solid bottom plates (Greiner Bio-one). The substrate, 1.2 mM PI, prepared in the assay buffer (40mM Tris pH7.5, 20mM MgCl2, 1mM EGTA, 0.4% Triton X-100, 0.5mM DTT, 0.5mg/ml BSA) and PI4K2A enzyme, diluted also in the assay buffer to 4ug/mL, were dispensed onto the plates in equal volumes (1microl/well), pinned with 23 nL/well tested compounds or control followed by dispensation of 1microl/well 300microM ATP. The plates were incubated for one hour. Then, 2 µL/well of ADP-Glo reagent was added and incubated for 40 minutes. Next, 4microL/well of Kinase Detection Buffer was added to the plates and incubated for additional 40 minutes. All incubation steps were performed at ambient temperature. The resulting luminescence signal was measured on Viewlux plate reader (PerkinElmer). Adenosine, a partial non-specific inhibitor, was used as a positive control at 100microM final concentration to assess the assay's quality and plate-to-plate reproducibility. We also used "no enzyme" control to gauge the assay's maximal potential inhibition (IC100).
On the technique in general: In qHTS, concentration-response curves come from the screen itself.
`O=S(=O)(NCCc1nnc2ccc(SCc3ccc(Cl)cc3Cl)nn12)c1ccccc1`: the activity change, negative = inhibition was 1.68%.

For the molecule `CCc1ccc(/C=N/NC(=O)c2nnn(-c3nonc3N)c2CN2CCc3ccccc32)cc1`, the activity change, negative = inhibition is 2.23%.

Consider `COc1ccc(-c2cc(C(=O)NC(Cc3c[nH]c4ccccc34)C(=O)O)c(C)o2)cc1OC` (stereo not drawn), for which the activity change, negative = inhibition was -4.82%.

As to `COc1ccc(C(=O)NCC(c2ccc(N(C)C)cc2)N2CCc3ccccc32)c(OC)c1` (stereo not drawn), the activity change, negative = inhibition was 0.413%.

Turning to `C=CC(=O)Nc1ccc(Nc2ccnc(Nc3ccc(N4CCN(C)CC4)cc3)n2)cc1`, the activity change, negative = inhibition is -9.48%.

Take `CCN1CCN(CCCNC(=O)c2ccc3c(c2)sc2nc(-c4ccc(OC)cc4)cn23)CC1`: the activity change, negative = inhibition is -72.4% (active).

Take `O=C(COC(=O)c1ccccc1)c1ccc2c(c1)OCCO2`: the activity change, negative = inhibition is -52.5% (active).

`CC(=O)c1ccc(NC(=O)c2nc3nc(C)cc(C(F)F)n3n2)cc1`: the activity change, negative = inhibition is 0.438%.

For the molecule `COc1cccc(C(=O)Nc2ccc(-c3cc(C(F)(F)F)nn3-c3ccccc3)cc2)c1`, the activity change, negative = inhibition is 4.36%.

In the case of `CCOc1ccc(NC(=O)N(CC(C)C)CC(C)C)cc1`, the activity change, negative = inhibition is 7.41%.

`O=C1COc2ccc(C(=O)COC(=O)c3ccccc3Cl)cc2N1`: the activity change, negative = inhibition was 1.21%.

Turning to `CC(C)(C)c1ccc(OCC(=O)N2CCC(c3nc4ccccc4s3)CC2)cc1`, the activity change, negative = inhibition is -3.91%.

On to `CCCCOc1ccc(CNC(=O)c2ccc3c(c2)N(C)C(=O)C2CCCCN32)cc1` (stereo not drawn), for which the activity change, negative = inhibition was 1.06%.

`COC(=O)c1ccccc1NC(=O)c1cc(-c2ccccc2O)no1`: the activity change, negative = inhibition is -2.41%.

Regarding `CCOc1cc(-c2nnc(SCC(=O)NC3CCCC3)nc2-c2ccc(OC)c(OCC)c2)ccc1OC`, the activity change, negative = inhibition is 1.43%.

Regarding `Cc1ccc(-c2cn3c(n2)sc2cc(C(=O)NCCCc4ccccc4)ccc23)cc1`, the activity change, negative = inhibition was -1.39%.

Consider `O=C(CSc1cn(CC(=O)N2CCOCC2)c2ccccc12)Nc1ccccc1`, for which the activity change, negative = inhibition is -0.303%.

Regarding `Cc1ccc(-n2nc(C)c(C(=O)O)c2-n2cccc2)cc1`, the activity change, negative = inhibition is 3.8%.

Regarding `CCCn1c2ccccc2c2cnn(CC(=O)N(CC)c3cc(C)ccc3C)c(=O)c21`, the activity change, negative = inhibition was -0.786%.

With `Cc1ccc2onc(CC(=O)N3CCN(c4ccc(Cl)cc4)CC3)c2c1`, the activity change, negative = inhibition is 2.89%.

As to `Nc1ccc2nc3c(=O)[nH]c(=S)[nH]c3nc2c1`, the activity change, negative = inhibition was -58.2% (active).

Consider `COc1cccc(C(=O)Nc2ccc3oc(-c4ccc5ccccc5c4)nc3c2)c1`, for which the activity change, negative = inhibition was -2.82%.

As to `NC1CCN(O)C1=O` (stereo not drawn), the activity change, negative = inhibition was 0.196%.

Turning to `CCc1ccc(NC(=O)CCS(=O)(=O)c2cc3c(cc2Cl)NC(=O)CO3)cc1`, the activity change, negative = inhibition is 0.699%.

In the case of `CN(C)c1cc2c(Nc3ccc4c(cnn4Cc4ccccc4)c3)ncnc2cn1`, the activity change, negative = inhibition was -9.09%.

With `CC(=O)Nc1ccc(NC(=O)c2cc3sccc3n2Cc2ccc(F)cc2)cc1`, the activity change, negative = inhibition was -0.493%.

In the case of `Cc1ccc(-n2ncc3c(N4CCC(C(N)=O)CC4)ncnc32)cc1`, the activity change, negative = inhibition was -0.0422%.

Take `Cc1ccc(CNC(=O)CSc2c(C)cnc3c2c(=O)n(C)c(=O)n3C)cc1`: the activity change, negative = inhibition is -1.23%.

With `O=C1CCCc2cc(S(=O)(=O)N3CCCC(C(=O)NCc4ccccc4)C3)ccc2N1` (stereo not drawn), the activity change, negative = inhibition was -5.19%.

As to `CCC(=O)Nc1ccccc1-c1nc2ccccc2n(CC(=O)Nc2ccc(C)c(C)c2)c1=O`, the activity change, negative = inhibition is 0.486%.

On to `CCc1ccc(CN(Cc2ccco2)C(=O)COc2ccc(Cl)c(C)c2)cc1`, for which the activity change, negative = inhibition was -7.93%.

In the case of `CC1(C)O[C@@H]2[C@H](O1)[C@@H](CO)O[C@H]2n1c(N2CCCCC2)nc2c(N)ncnc21`, the activity change, negative = inhibition is -54.5% (active).

For the molecule `COC(=O)c1cc(Cl)c(NC(C)=O)cc1OC`, the activity change, negative = inhibition was -2.22%.

Take `CCc1ccccc1NC(=O)c1sc2nc3c(cc2c1N)CN(Cc1ccccc1)CC3`: the activity change, negative = inhibition is -2.17%.

In the case of `O=C1CSC(=S)N1/N=C/c1ccc(O)c([N+](=O)[O-])c1`, the activity change, negative = inhibition was -62.1% (active).

For the molecule `CC(C)C[C@H](NC(=O)[C@H](O)[C@H](N)Cc1ccccc1)C(=O)O`, the activity change, negative = inhibition was -0.0848%.

With `CCCCOc1ccc(CN2C(=O)C(=O)c3cc(Br)cc(C)c32)cc1OC`, the activity change, negative = inhibition was 13%.

As to `CC(=O)c1ccc(NC(=O)COc2ccccc2-c2nc(-c3ccccc3)no2)cc1`, the activity change, negative = inhibition was -0.609%.

`COc1ccc(-c2nc3ccccc3o2)cc1NC(=O)c1cc([N+](=O)[O-])ccc1N1CCOCC1`: the activity change, negative = inhibition is -1.07%.

With `CCC(C)Cn1c(O)cc2nn(-c3nc4ccccc4s3)c(=O)c-2c1C` (stereo not drawn), the activity change, negative = inhibition was -52% (active).

`CCCCC12CN3CC(C)(CN(C1)C3c1ccc(O)c(OC)c1)C2=O` (stereo not drawn): the activity change, negative = inhibition is 0.484%.

For `CO/N=C(/C(=O)N[C@@H]1C(=O)N2C(C(=O)O)=C(Cn3nnc(C)n3)CS[C@H]12)c1csc(N)n1`, the activity change, negative = inhibition is -10.8%.

As to `COc1ccc(C2CC(=O)Nc3c2c(=O)nc2c(C)cccn32)cc1OC` (stereo not drawn), the activity change, negative = inhibition is -1.68%.
